# High-throughput results (PubChem)
# A selection: hits, their analogues and other compounds. The true share with any hit is near 3.6%.
# mHTT-CaM PPI inh – mutant huntingtin-calmodulin interaction inhibitors – biochemical, AlphaScreen, primary screen. inhibition, % at 15 µM. 190,000 compounds, 3.6% hits. P42858. AlphaScreen His-mHTT/GST-CaM binding, luminescence;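 also: 0% = both proteins with DMSO and 100% = one protein alone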
# Pf apPOL block – Pf-apPOL inhibitors, biochemical, fluorescence | Recombinant Pf-apPOL, molecular beacon fluorescence, 1.5 h | inhibition, % at 10 µM | AID 1794808, 2022 | 210,000 compounds, 0.25% hits
# Numbers without * were called inactive; i = inactive; x = not tested or not shown. Rule as the data show it: active = inhibition above about 50%; inactive = the rest.
SMILES,mHTT-CaM PPI inh,Pf apPOL block
CC(C)Oc1cncc(C(=O)N2CCCCC2)c1,-15.9,0.1
CC1=CC(=O)C(C(C)C)=C/C1=N\OC(=O)c1ccccc1C,i,1.7
Cn1cc(Br)c(C(=O)Nc2ccc(Br)cc2)n1,-15.0,-3.7
Cc1cc2nc3c(=O)[nH]c(=O)nc-3n(CC(O)C(O)C(O)CO)c2cc1N(C)C (stereo unspecified),x,-3.2
COc1ccc(OC)c(NC(=O)c2c(NC(=O)CNCc3ccco3)sc3c2CCC3)c1,3.4,-0.6
CC(C)Oc1ccc(C(Nc2ccccn2)c2ccc3cccnc3c2O)cc1 (stereo unspecified),98.0*,-279.6
COc1cccc(NC(=O)CN(C)S(=O)(=O)c2ccc3[nH]c4c(c3c2)CCCC4)c1,44.5,-3.1
COc1ccc(N2C(=O)C3CCCN3C2c2ccccc2OC)cc1 (stereo unspecified),-7.4,21.6
Cc1cccc(S(=O)(=O)N2CC3CN(C(=O)c4cccc(F)c4)CC(C2)O3)c1,-0.9,-1.7
c1ccc(CCn2c(-c3ccccc3)csc2=Nc2ccccc2)cc1,1.2,x
CN(c1cccc(F)c1)c1cc2c(c3c1ccn3C)C1CCC2O1 (stereo unspecified),93.4*,-5.2
COc1ccc(NC2=CC(=NS(=O)(=O)c3ccc(C)cc3)c3ccccc3C2=O)cc1,46.0,-4.7
O=C(C1c2ccccc2CCN1C(=O)C1CC1)N1CCN(c2ccc(F)cc2)CC1 (stereo unspecified),55.5*,-2.0
COc1ccc(/C=C2\SC(=O)N(CCN)C2=O)cc1OC,4.0,-0.7
O=C(c1ccc(N2CCCC2)nn1)N1CCN(c2ncccn2)CC1,-8.6,-3.0
Cc1csc(COc2ccc(C(=O)Nc3nc(C)cs3)cc2)n1,-4.7,-10.1
CCN(Cc1ccccc1)C(=O)c1ccc2c(c1)NC(=O)C(N1CCOCC1)S2 (stereo unspecified),13.0,-16.3
CCOC(=O)c1[nH]ncc1-c1ccc(Cl)cc1Cl,x,0.5
CCOc1ccc(NC(=O)CN(C)S(=O)(=O)c2ccc3[nH]c4c(c3c2)CCCC4)cc1,44.5,-1.9
COc1ccc(Br)cc1C1=N/C(=C/c2cccs2)C(=O)O1,-6.0,0.8
O=C1C2CC(CC1(Br)Br)C(=O)C(Br)(Br)C2,x,13.7
COc1ccc(N(CC(=O)NCc2ccc(Cl)cc2Cl)S(C)(=O)=O)cc1OC,-2.3,-6.0
CN(CC(=O)N1CCCCCC1)S(=O)(=O)c1ccc(Cl)cc1,1.9,-3.2
COc1ccccc1OCCOc1ccc([N+](=O)[O-])cc1/C=C1/C(=O)N(c2ccccc2)N=C1C,4.0,10.8
O=C(CCCOc1ccc(Cl)cc1Cl)N1CCN(c2ccc(F)cc2)CC1,76.5*,9.4
SMILES,mHTT-CaM PPI inh,Pf apPOL block
CC(=O)NC1=NN(C(C)=O)C(C)(c2ccc(F)cc2)S1 (stereo unspecified),0.0,5.2
CC1=C(C(=O)Nc2ccccc2)C(c2ccc(F)cc2)n2c(s/c(=C\c3ccc(C)o3)c2=O)=N1 (stereo unspecified),66.0*,-4.4
O=C(c1cccc(Br)c1)N1CCC(n2c(-c3ccco3)nc3cccnc32)C1 (stereo unspecified),87.0*,-3.8
CCOc1ccc(N=C2C(=O)Nc3ccccc32)cc1,35.0,-1.5
O=C(Nc1nc(-c2ccncc2)cs1)C1CCCCC1,-1.8,2.8
COc1ccccc1NC1=CC(=NS(=O)(=O)c2ccccc2)c2ccccc2C1=O,94.0*,3.2
O=C1NC(=Nc2ccccc2)S/C1=C/c1cc(Br)cc(Cl)c1O,96.0*,-3.0
CSC1=NSC2=NC(=O)/C(=C\c3ccc(C)o3)C(=N)N12,1.0,7.4
O=C(CSc1nc2c(c(=O)n1-c1ccccc1)SCC2)NCc1ccc(F)cc1,-6.0,-6.3
CC(C)(C)c1ccc(C(=O)Nc2ccccc2C(=O)NCc2cccnc2)cc1,8.0,2.1
COc1ccc(C=C2Oc3cc(OC(=O)C(C)C)ccc3C2=O)cc1OC,62.4*,-5.1
Cc1[nH]c2ccccc2c1SCCNC(=O)c1c(F)cccc1F,12.0,-7.5
Cc1ccc(NC(=O)CN2C(=O)N/C(=C\c3ccc(Oc4ccc([N+](=O)[O-])cn4)cc3)C2=O)cc1,12.0,-4.7
CNC(=O)c1ccc2c(c1)N(C(=O)c1ccc(OC)cc1)CC2,100.0*,-0.6
O=C1NN(c2ccc(Br)cc2)C(=O)/C1=C/C=C/c1ccco1,4.0,-0.1
CCN1CCN(C(=O)C2COC3(CCCCC3)N2C(=O)c2ccccc2)CC1 (stereo unspecified),-1.5,-1.8
COc1ccccc1C1CC(c2ccc(I)cc2)Nc2ncnn21 (stereo unspecified),41.0,-7.7
COc1ccc(Cl)cc1S(=O)(=O)n1nnc2ccccc21,18.0,-0.7
COc1ccc(CCNc2nc(-c3ccc(F)cc3F)cs2)cc1OC,6.0,-4.1
COc1cccc(C2CC(c3ccc(Br)cc3)Nc3ncnn32)c1OC (stereo unspecified),51.0*,-7.5
COc1cccc2c1NC(c1ccccc1Br)C1CC=CC21 (stereo unspecified),38.0,2.8
O=[N+]([O-])c1cccc(/C=C/c2ccc3ccccc3n2)c1,1.4,-4.5
COc1ccc(N2CC(c3nnc(NC(=O)c4ccccc4)o3)CC2=O)cc1 (stereo unspecified),19.1,0.9
COc1ccc(NCc2ccc(Cl)cc2Cl)cc1OC,45.0,-4.4
O=c1c2cn[nH]c2nc(SCc2ccc(C(F)(F)F)cc2)n1-c1ccccc1,63.0*,-16.2
SMILES,mHTT-CaM PPI inh,Pf apPOL block
COc1ccc(-n2nc3cc(C)c(NC(=O)c4cc(OC)c(OC)c(OC)c4)cc3n2)cc1,1.0,-2.0
Cc1[nH]nc2c1C(c1ccco1)CC(c1ccco1)=C2 (stereo unspecified),64.5*,x
COc1ccc(OC)c(CCNC(=O)CCC(=O)N2CC3CCCN3c3ccccc32)c1 (stereo unspecified),52.6*,-2.3
Cc1n[nH]c(C)c1Sc1ccccc1N=Cc1cc(Cl)ccc1O,31.0,-6.1
CCOC(=O)CCSCC(=O)N1N=C(c2cccs2)CC1c1ccc(C)cc1 (stereo unspecified),51.5*,1.0
CSc1nc2ccccc2n1CC(=O)NC(c1ccccc1)c1ccccc1,57.0*,0.3
CCOc1ccccc1NC(=O)c1ccccc1Cl,-17.9,0.6
COc1cccc(C(=O)NC(c2ccco2)c2cc(Cl)c3cccnc3c2O)c1 (stereo unspecified),80.1*,1.3
Cc1ccc(-c2cn(CC(=O)Nc3cccc(C)c3)c(=O)o2)cc1,0.6,-4.2
CC1CCCCN1CC(O)COc1ccc(C23CC4CC(CC(C4)C2)C3)cc1 (stereo unspecified),100.2*,0.1
CC1CC(C)CN(C(=O)c2ccc(Cl)cc2[N+](=O)[O-])C1 (stereo unspecified),0.0,1.6
CC1=C(C(N)=O)C(c2ccco2)C(C#N)=C(SCC(=O)Nc2cccc(Cl)c2C)N1 (stereo unspecified),27.1,0.5
Cc1ccc(C)c(NC(=O)C2CC(=O)N(CCc3c[nH]c4ccc(Cl)cc34)C2)c1 (stereo unspecified),66.7*,0.7
CC(=O)NCCSc1c(-c2ccc(F)cc2)[nH]c2ccccc12,7.0,-4.0
Cc1cc(C)c(S(=O)(=O)Nc2ncccn2)c(C)c1,2.0,-4.8
CNC(=O)N1CCCC(c2cccc(C(=O)NCc3ccc(C(F)(F)F)cc3)c2)C1 (stereo unspecified),64.4*,-7.3
Cc1nnc(N2C(=O)C(O)=C(C(=O)c3ccco3)C2c2ccccc2F)s1 (stereo unspecified),56.6*,-19.3
